Of roughly 7,900 targets only a part is listed; those with a hit were picked by preference. About 0.6% of all pairs of compound and target were hits.
Each target was assayed with c1cn2cc(-c3ccc4cn[nH]c4c3)nc(Nc3ccc(N4CCOCC4)cc3)c2n1 [entospletinib] (assay: log2 fold change, soluble protein after heating vs DMSO (PISA); higher = thermal stabilisation; K562 cells, 10 uM, 30 min; active = over 0.2 and 3.5 SD of the protein, either way, in both replicates (recomputed)).
Method in brief: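 Soluble protein was quantified by TMTpro 16plex LC-MS/MS after channel sums were equalised. It was obtained as the supernatant after 21,000xg for 90 min from pooled aliquots of K562 cells (2×10^6 cells/mL, 10 μM compound, 30 min) heated for 3 min across 48°C-58°C and extracted in PBS with 0.5% NP-40 at 4°C. Thermal stability values are relative to control samples and come from duplicates. They are given as log2 fold changes.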

Sequence of UniProt Q9Y673 (Q9Y673 whole entry, looked up): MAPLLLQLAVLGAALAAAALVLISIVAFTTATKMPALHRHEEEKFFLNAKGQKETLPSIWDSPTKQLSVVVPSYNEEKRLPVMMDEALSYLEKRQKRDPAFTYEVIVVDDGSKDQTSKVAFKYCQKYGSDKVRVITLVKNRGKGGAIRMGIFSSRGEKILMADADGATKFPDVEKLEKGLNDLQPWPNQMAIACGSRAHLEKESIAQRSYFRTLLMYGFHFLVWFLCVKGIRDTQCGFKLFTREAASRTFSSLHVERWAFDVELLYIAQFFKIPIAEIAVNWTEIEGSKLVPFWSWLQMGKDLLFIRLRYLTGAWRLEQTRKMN
Sequence of UniProt Q9H7F0 (Q9H7F0 whole entry, looked up): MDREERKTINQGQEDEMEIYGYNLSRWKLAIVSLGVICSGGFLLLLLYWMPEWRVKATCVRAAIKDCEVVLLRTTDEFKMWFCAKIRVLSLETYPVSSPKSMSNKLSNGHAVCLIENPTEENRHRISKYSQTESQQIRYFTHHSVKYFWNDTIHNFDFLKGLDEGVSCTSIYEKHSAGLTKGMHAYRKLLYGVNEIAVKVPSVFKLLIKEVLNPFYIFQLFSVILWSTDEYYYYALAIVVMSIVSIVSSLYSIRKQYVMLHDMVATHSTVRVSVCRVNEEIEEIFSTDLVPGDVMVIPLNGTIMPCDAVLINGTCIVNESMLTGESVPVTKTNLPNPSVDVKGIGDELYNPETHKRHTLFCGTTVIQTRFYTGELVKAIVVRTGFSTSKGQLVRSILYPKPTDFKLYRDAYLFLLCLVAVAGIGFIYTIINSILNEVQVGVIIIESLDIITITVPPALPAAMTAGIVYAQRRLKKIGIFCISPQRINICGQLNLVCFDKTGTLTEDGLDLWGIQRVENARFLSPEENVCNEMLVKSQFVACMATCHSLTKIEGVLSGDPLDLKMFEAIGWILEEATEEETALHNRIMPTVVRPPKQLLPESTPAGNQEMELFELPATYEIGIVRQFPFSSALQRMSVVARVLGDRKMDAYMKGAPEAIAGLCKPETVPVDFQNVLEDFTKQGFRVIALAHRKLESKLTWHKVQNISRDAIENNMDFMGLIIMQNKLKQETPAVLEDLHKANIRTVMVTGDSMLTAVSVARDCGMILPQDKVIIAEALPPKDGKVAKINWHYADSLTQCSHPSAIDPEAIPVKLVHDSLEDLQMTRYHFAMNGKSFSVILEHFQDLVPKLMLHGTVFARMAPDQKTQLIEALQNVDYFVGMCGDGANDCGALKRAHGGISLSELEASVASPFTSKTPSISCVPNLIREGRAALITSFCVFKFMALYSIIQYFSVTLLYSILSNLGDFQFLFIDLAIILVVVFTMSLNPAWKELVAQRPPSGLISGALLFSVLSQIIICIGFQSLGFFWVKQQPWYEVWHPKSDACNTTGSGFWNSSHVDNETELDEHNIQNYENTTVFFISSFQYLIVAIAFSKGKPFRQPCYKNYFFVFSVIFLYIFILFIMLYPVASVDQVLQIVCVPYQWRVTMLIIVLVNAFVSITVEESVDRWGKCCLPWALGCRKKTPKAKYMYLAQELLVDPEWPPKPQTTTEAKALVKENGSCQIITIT
Sequence of UniProt O43823 (O43823 whole entry, looked up): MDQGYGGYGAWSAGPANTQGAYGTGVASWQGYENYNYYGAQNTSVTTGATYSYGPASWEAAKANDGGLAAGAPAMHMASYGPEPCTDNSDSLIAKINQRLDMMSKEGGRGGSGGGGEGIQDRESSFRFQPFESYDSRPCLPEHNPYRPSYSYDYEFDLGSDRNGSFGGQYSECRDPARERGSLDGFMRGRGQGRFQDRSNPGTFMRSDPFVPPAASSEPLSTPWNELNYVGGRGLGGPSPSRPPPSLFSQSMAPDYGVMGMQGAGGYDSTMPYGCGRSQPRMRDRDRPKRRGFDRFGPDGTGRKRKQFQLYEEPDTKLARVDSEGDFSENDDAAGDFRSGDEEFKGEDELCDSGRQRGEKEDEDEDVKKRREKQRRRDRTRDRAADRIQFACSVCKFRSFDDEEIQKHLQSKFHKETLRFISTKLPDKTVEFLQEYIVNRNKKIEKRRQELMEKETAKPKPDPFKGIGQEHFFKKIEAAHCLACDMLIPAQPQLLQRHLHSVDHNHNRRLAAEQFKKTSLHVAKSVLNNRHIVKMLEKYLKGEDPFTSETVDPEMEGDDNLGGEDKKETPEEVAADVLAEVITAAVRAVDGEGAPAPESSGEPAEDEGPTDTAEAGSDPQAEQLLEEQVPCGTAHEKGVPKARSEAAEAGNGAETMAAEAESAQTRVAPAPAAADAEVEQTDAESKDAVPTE
Sequence of UniProt Q9BTE6 (Q9BTE6 whole entry, looked up): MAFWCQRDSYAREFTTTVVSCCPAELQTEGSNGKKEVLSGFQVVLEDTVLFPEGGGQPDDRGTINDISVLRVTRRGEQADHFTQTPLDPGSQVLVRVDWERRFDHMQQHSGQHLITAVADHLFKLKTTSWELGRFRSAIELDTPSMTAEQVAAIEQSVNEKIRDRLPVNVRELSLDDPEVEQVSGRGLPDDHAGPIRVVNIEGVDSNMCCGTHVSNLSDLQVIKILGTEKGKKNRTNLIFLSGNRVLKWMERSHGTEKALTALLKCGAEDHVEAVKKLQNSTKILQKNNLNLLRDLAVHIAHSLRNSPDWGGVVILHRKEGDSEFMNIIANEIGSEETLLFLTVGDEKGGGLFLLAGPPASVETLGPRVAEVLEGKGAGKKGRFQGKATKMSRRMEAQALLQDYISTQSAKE
Sequence of UniProt Q9UII2 (Q9UII2 whole entry, looked up): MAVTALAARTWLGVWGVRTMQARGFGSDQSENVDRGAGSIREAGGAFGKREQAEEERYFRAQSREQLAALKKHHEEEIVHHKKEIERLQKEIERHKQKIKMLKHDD
Sequence of UniProt O00116 (O00116 whole entry, looked up): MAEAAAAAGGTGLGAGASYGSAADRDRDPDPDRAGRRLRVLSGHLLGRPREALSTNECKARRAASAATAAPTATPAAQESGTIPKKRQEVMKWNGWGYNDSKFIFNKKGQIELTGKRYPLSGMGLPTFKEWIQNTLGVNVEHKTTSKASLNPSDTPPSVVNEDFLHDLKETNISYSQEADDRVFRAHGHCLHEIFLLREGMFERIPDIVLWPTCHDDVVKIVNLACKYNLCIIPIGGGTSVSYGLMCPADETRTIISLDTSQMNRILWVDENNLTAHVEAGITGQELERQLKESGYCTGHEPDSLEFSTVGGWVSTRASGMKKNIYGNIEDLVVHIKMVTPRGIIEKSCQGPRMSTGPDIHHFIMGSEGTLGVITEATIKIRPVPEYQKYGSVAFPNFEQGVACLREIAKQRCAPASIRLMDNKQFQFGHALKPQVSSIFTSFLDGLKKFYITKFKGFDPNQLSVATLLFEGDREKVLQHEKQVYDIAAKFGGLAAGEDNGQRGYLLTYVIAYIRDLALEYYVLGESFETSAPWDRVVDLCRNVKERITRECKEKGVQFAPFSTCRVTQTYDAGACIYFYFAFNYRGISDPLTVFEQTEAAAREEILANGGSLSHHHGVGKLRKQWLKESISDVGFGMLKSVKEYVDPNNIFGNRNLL
Sequence of UniProt Q96GS6 (Q96GS6 whole entry, looked up): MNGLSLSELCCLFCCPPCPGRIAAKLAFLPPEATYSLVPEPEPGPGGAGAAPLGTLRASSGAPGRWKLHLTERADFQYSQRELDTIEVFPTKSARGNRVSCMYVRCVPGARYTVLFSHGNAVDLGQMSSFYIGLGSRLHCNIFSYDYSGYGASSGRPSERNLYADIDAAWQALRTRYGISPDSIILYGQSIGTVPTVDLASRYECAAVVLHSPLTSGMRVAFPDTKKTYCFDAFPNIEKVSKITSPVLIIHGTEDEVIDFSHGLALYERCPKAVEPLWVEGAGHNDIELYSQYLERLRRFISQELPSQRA
Sequence of UniProt Q96CW1 (Q96CW1 whole entry, looked up): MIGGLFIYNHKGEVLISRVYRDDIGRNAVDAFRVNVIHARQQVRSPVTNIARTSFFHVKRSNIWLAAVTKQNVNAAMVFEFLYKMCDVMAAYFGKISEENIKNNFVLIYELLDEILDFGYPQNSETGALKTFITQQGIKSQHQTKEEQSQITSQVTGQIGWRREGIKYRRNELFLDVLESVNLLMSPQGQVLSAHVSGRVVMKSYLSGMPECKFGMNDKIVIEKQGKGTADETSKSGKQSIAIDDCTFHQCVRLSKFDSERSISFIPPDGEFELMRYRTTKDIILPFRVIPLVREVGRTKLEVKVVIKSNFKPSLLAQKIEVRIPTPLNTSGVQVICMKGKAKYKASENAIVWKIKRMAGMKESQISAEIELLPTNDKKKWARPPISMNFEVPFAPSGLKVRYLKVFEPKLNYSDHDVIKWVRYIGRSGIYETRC
Sequence of UniProt P05091 (P05091 whole entry, looked up): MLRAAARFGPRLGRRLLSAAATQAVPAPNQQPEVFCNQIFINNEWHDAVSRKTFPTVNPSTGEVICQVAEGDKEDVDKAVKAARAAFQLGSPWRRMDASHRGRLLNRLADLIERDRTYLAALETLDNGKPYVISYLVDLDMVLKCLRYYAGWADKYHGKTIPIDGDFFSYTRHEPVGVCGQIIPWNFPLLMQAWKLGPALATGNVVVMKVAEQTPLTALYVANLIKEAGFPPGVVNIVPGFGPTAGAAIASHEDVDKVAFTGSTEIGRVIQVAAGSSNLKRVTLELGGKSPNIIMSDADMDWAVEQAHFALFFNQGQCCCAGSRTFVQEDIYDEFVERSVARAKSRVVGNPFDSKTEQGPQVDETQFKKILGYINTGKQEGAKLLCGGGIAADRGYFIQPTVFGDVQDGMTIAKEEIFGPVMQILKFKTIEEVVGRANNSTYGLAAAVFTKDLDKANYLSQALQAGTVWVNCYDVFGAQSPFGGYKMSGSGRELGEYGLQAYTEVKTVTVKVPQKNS
Sequence of UniProt P56385 (P56385 whole entry, looked up): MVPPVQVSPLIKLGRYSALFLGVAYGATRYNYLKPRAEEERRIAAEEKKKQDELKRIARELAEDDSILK
Sequence of UniProt Q13795 (Q13795 whole entry, looked up): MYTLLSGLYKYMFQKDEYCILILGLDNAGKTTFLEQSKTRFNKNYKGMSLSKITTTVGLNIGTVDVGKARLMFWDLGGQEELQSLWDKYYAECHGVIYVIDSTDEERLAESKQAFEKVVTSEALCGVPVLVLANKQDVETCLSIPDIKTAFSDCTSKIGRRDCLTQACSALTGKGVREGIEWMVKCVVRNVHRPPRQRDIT

Target | log2 fold change
BRD8 isoform 2 (UniProt Q9H0E9) | 0.045 (inactive)
AKAP8 (UniProt O43823) | -0.018 (inactive)
AARSD1 (UniProt Q9BTE6) | -0.371 (inactive)
BCCIP isoform 2 (UniProt Q9P287) | 0.008 (inactive)
ABHD16A (UniProt O95870) | 0.002 (inactive)
AGPS (UniProt O00116) | 0.008 (inactive)
ATP13A3 (UniProt Q9H7F0) | 0.042 (inactive)
ALDH2 isoform 2 (UniProt P05091) | 0.118 (inactive)
AARS2 (UniProt Q5JTZ9) | -0.082 (inactive)
ATAD1 (UniProt Q8NBU5) | 0.022 (inactive)
ATP5ME (UniProt P56385) | 0.027 (inactive)
ATP1A1 (UniProt P05023) | 0.002 (inactive)
AKT2 (UniProt P31751) | 0.005 (inactive)
ADH5 (UniProt P11766) | -0.025 (inactive)
BRIX1 (UniProt Q8TDN6) | 0.029 (inactive)
BCL9L (UniProt Q86UU0) | -0.027 (inactive)
ATP5IF1 (UniProt Q9UII2) | 0.057 (inactive)
ABHD17A isoform 2 (UniProt Q96GS6) | -0.076 (inactive)
ATP23 (UniProt Q9Y6H3) | 0.077 (inactive)
ACSL4 (UniProt O60488) | 0.009 (inactive)

Target | log2 fold change
ARFRP1 (UniProt Q13795) | 0.024 (inactive)
ALDH9A1 isoform 3 (UniProt P49189) | -0.017 (inactive)
AUH (UniProt Q13825) | -0.068 (inactive)
ACTBL2 (UniProt Q562R1) | 0.103 (inactive)
AIP (UniProt O00170) | -0.031 (inactive)
ATRN (UniProt O75882) | 0.02 (inactive)
ATP6V0A2 (UniProt Q9Y487) | 0.009 (inactive)
B4GALT1 (UniProt P15291) | 0.039 (inactive)
APOB (UniProt P04114) | 0.04 (inactive)
ATP6V1C1 (UniProt P21283) | -0.02 (inactive)
AKR1C3 (UniProt P42330) | -0.011 (inactive)
BAD (UniProt Q92934) | -0.014 (inactive)
BRMS1 (UniProt Q9HCU9) | 0.078 (inactive)
ASS1 (UniProt P00966) | 0.096 (inactive)
ATP13A2 (UniProt Q9NQ11) | -0.115 (inactive)
ACACB (UniProt O00763) | -0.077 (inactive)
AP2M1 (UniProt Q96CW1) | 0.025 (inactive)
ALG5 (UniProt Q9Y673) | -0.005 (inactive)
ABHD11 (UniProt Q8NFV4) | 0.006 (inactive)

— the supplement of paper PMC10849652
